The campaign covered roughly 2,300 compounds. About 1,100 (48%) were called active. So high a share suggests a set chosen from earlier hits. Some of the results follow. Where a call stands in place of a potency, no number is given. Potency and affinity values are given separately. A number with no mark means an inactive call. No rule for the calls is given here.
Assay: inhibitors in S. typhi counter-screen strain, dose response, counter-screen for PhoP regulon inhibitor project, fluorescence, 4 h (AID 2384)
Details: S. typhi GFP reporter counter-screen; series mostly up to 150 µM
For CCCCNC(=O)NS(=O)(=O)c1ccc(C(=O)OC)o1, the inhibition was “inactive”.
With CC(C)OC(=O)c1cccc(C(=O)Oc2ccc(Br)cc2)n1 the inhibition was “inactive”.
In the case of Nc1ccc(S(=O)(=O)Nc2ccc(Cl)nn2)cc1, the inhibition is reported as “inactive”.
For CN1CCN(C2=Cc3cc(Cl)ccc3Sc3cc(F)ccc32)CC1, the inhibition was “inactive”.
In the case of CN1CCN(c2ccc(C(=O)c3cn(-c4ccc(F)c(Cl)c4)nn3)cc2)CC1, the inhibition is reported as “inactive”.
For CCc1nnc(NS(=O)(=O)c2ccc(N=Cc3c(C)[nH]n(-c4ccc(C)cc4)c3=O)cc2)s1, the inhibition was “inactive”.
With COC(=O)C1=C(C)N(C2CCCC2)C(=O)C1(NC(C)=O)C(F)(F)F (stereo unspecified) the inhibition was “inactive”.
With O=C(CN(Cc1ccco1)C(=O)CNS(=O)(=O)c1ccc(Cl)cc1)NCc1ccc(F)cc1 the inhibition was “inactive”.
For CN(C)CCN1C(=O)C(O)=C(C(=O)c2cc3ccccc3o2)C1c1ccccn1 (stereo unspecified), the inhibition was “inactive”.
For CC(=O)c1ccc(OC(=O)c2cc3ccccc3oc2=O)cc1, the inhibition was “inactive”.
With O=C(O)c1ccc(S(=O)(=O)NC2CC2)cc1 the inhibition was “inactive”.
In the case of Cc1ccc(OCCCCn2c(CO)nc3ccccc32)cc1, the inhibition is reported as “inactive”.
With CCCCOc1ccc(-c2nnn(CC(=O)Nc3ncc(CC(=O)OCC)s3)n2)cc1 the inhibition was “inactive”.
For Cc1cccc(OCc2nnc(SCC(=O)N3CCCC3)n2C)c1, the inhibition was “inactive”.
Compound Cc1ccc2nc(/C(C#N)=C\c3ccc(N4CCCCC4)c([N+](=O)[O-])c3)[nH]c2c1 has an inhibition of 17.9% [at 9.38 µM].
For CCCCc1cc(=O)oc2cc(C)cc(OCC(=O)NCC3CCC(C(=O)O)CC3)c12 (stereo unspecified), the inhibition was “inactive”.
For Cc1ccc(/C=C2\SC(=S)N(c3cccnc3)C2=O)o1, the inhibition was “inactive”.
For O=C1c2ccc3c4c(ccc(c24)C(=O)N1c1cccc(O)c1)C(=O)N(c1cccc(O)c1)C3=O, the inhibition was “inactive”.
For Cc1cccc(N2C(=O)CS/C2=N\NC(=O)c2ccc(Br)cc2)c1C, the inhibition was “inactive”.
In the case of Cc1c(C(=O)O)sc(=S)n1-c1ccc(Cl)cc1, the inhibition is reported as “inactive”.
For CC(=O)NCc1ccc(C(=O)CSc2nnc(-c3ccncc3)n2Cc2ccccc2)o1, the inhibition was “inactive”.
In the case of COc1ccc(S(=O)(=O)N[C@H](C(=O)N2CC[C@@]3(O)CCCC[C@H]3C2)c2ccccc2)cc1, the inhibition is reported as “inactive”.
In the case of COc1ccc(OC)c(S(=O)(=O)N2CCC(C(=O)NCCc3ccc(OC)c(OC)c3)CC2)c1, the inhibition is reported as “inactive”.
In the case of COc1ccc(OC)c(NC(=O)CCNS(=O)(=O)c2ccc3c(c2)c(=O)n(C)c(=O)n3C)c1, the inhibition is reported as “inactive”.
With O=C(CCCOc1ccc(Cl)cc1Cl)NNC(=O)C1CCC1 the inhibition was “inactive”.
In the case of Clc1ccc(OCc2nn3c(C4CCCCC4)nnc3s2)c(Cl)c1, the inhibition is reported as “inactive”.
In the case of CC(C)OC(=O)Cn1c(=O)sc2ccccc21, the inhibition is reported as “inactive”.
With CC/C(=N\Nc1ccnc2cc(Cl)ccc12)c1ccc(O)cc1 the inhibition was “inactive”.
In the case of Cc1ccc(NC(=O)CS(=O)CC(=O)Nc2ccccc2-c2ccc(C)o2)cc1 (stereo unspecified), the inhibition is reported as “inactive”.
With Cc1ccc(NC(=O)Cc2ccc(F)cc2)cc1 the inhibition was “inactive”.
For CC1CCN(CC(CS(=O)(=O)c2ccc([N+](=O)[O-])cc2)N2CCC(C)CC2)CC1 (stereo unspecified), the inhibition was “inactive”.
In the case of C=CCN(c1ccccc1)S(=O)(=O)c1cccc2cccnc12, the inhibition is reported as “inactive”.
In the case of CC1CC(C)CN(S(=O)(=O)c2cccc3cccnc23)C1 (stereo unspecified), the inhibition is reported as “inactive”.
In the case of Cc1cc(C(=O)OCC(=O)Nc2cccc(S(=O)(=O)N3CCOCC3)c2)c(C)o1, the inhibition is reported as “inactive”.
For Cc1nc(N=Nc2ccc(O)cc2)n[nH]1, the inhibition was “inactive”.
For Cc1cccc(-n2ccnc2CN2CCN(C3CCCC3)C(CCO)C2)c1 (stereo unspecified), the inhibition was “inactive”.
In the case of O=C1c2[nH]nc(-c3ccccc3O)c2C(c2ccc(F)cc2)N1CC1CCCO1 (stereo unspecified), the inhibition is reported as “inactive”.
With COc1ccccc1-c1cc2nc(C)c(CCC(=O)NC(C)CCc3ccco3)c(C)n2n1 (stereo unspecified) the inhibition was “inactive”.
In the case of O=C(NCCCn1ccnc1)c1cc2c(ccc3ccccc32)o1, the inhibition is reported as “inactive”.
In the case of O=C(/C=C/c1ccc(Cl)cc1)NCCCn1ccnc1, the inhibition is reported as “inactive”.
In the case of CC(=O)CC1OC(=O)C(Br)=C1NCc1ccccc1 (stereo unspecified), the inhibition is reported as “inactive”.
In the case of Cc1ccc(-n2c(Cc3noc4ccccc34)n[nH]c2=S)cc1, the inhibition is reported as “inactive”.
With CCn1c(-c2ccncc2)n[nH]c1=S the inhibition was “inactive”.
For O=C(OCCCN1C(=O)c2ccccc2C1=O)c1ccco1, the inhibition was “inactive”.
For OCC[C@H]1C[C@H](O)[C@@H](O)[C@@]2(Cc3ccccc3CO2)O1, the inhibition was “inactive”.
With Cc1ccc(N(CC(=O)Nc2c(C)n(C)n(-c3ccccc3)c2=O)S(C)(=O)=O)cc1C the inhibition was “inactive”.
In the case of Oc1ccc(C=NC2CCCCC2)c(O)c1, the inhibition is reported as “inactive”.
In the case of Cc1nc2ccccc2nc1N/N=C/c1ccc(O)cc1O, the inhibition is reported as “inactive”.
With CCN(CCCNC(=O)c1cn(CC)c2ccc(S(=O)(=O)N(C)C)cc2c1=O)c1cccc(C)c1 the inhibition was “inactive”.
With Clc1ccc(CONc2ncnc3nonc23)c(Cl)c1 the inhibition was “inactive”.
With COc1ccc(OC)c(C2=NO[C@@H]3C(=O)N(c4cc(Cl)ccc4OC)C(=O)[C@H]23)c1 the inhibition was “inactive”.
For CC(C)(C)CC(=O)Nc1nnc(SCC(=O)N2CCCCC2)s1, the inhibition was “inactive”.
For Cc1cc(C)c(S(=O)(=O)Nc2ccccc2C(=O)OCC(=O)NCc2ccccc2)c(C)c1, the inhibition was “inactive”.
With CC1Cc2ccccc2N1S(=O)(=O)c1cccc(C(=O)N2CC(=O)Nc3ccccc32)c1 (stereo unspecified) the inhibition was “inactive”.
With O=[N+]([O-])c1ccc(-c2cnc(NO)nc2)cc1 the inhibition was “inactive”.
With Cn1c(-c2ccc(Cl)cc2)cnc1N the inhibition was “inactive”.
In the case of CCC(O)CNc1nc(SC)nc2sc3c(c12)CCN(C)C3 (stereo unspecified), the inhibition is reported as “inactive”.
For c1ccc(CSc2ccc(-c3cccs3)nn2)nc1, the inhibition was “inactive”.
With COc1ccc(C(=O)C[n+]2cc(Br)cc3ccccc32)cc1[N+](=O)[O-] the inhibition was “inactive”.
With c1ccc2c(Nc3nnc(-c4ccncc4)s3)cccc2c1 the inhibition was “inactive”.
For O=C(N/N=C/c1cccnc1)c1ccc(F)cc1, the inhibition was “inactive”.
For Clc1ccc(N/N=C/c2cccs2)nn1, the inhibition was “inactive”.
In the case of CC(/C=C\c1cccnc1)=C/C(=O)O, the inhibition is reported as “inactive”.
In the case of CSc1nnc(-c2cccc(NC(=S)NN)c2)o1, the inhibition is reported as “inactive”.
With Cc1ccc2cc(CN(Cc3ccc(F)cc3)Cc3nnnn3C3CCCC3)c(=O)[nH]c2c1 the inhibition was “inactive”.
With Nc1ccc(S(=O)(=O)c2ccc(N)cc2)cc1 the inhibition was “inactive”.
With Cc1ccc(NC(=S)NCc2cccnc2)cc1 the inhibition was “inactive”.
For CCc1nnc(NC(=O)c2ccc(S(C)(=O)=O)cc2)s1, the inhibition was “inactive”.
In the case of O=C(O)c1cnn2c1NC(c1cccs1)CC2C(F)(F)F (stereo unspecified), the inhibition is reported as “inactive”.
For CCCn1c(SCc2ccc(Cl)cc2)nc2c1c(=O)[nH]c(=O)n2C, the inhibition was “inactive”.
In the case of NS(=O)(=O)c1ccc(CCNS(=O)(=O)c2cccc(C(=O)O)c2)cc1, the inhibition is reported as “inactive”.
In the case of NS(=O)(=O)c1ccc(CCNC(=O)C(=O)C2C(=O)Nc3ccccc32)cc1 (stereo unspecified), the inhibition is reported as “inactive”.
With COC(=O)C1=C(C)N(Cc2ccco2)C(=O)N[C@H]1c1ccc(Br)cc1 the inhibition was “inactive”.
In the case of COC(=O)C1=C(C)N(CC2CC2)C(=O)N[C@H]1c1ccc(Br)cc1, the inhibition is reported as “inactive”.
For CC(C)CC(c1nnnn1Cc1ccco1)N1CCN(c2cccc(Cl)c2)CC1 (stereo unspecified), the inhibition was “inactive”.
For CCCC(C(=O)NCC1CCCO1)N(Cc1ccco1)C(=O)CNS(=O)(=O)c1ccc(F)cc1 (stereo unspecified), the inhibition was “inactive”.
In the case of Cc1c(C2(O)C(=O)Nc3ccc(F)cc32)c(=O)n(-c2ccccc2)n1C (stereo unspecified), the inhibition is reported as “inactive”.
For Nc1ccc(N=Nc2ccccc2)c(N)n1, the inhibition was “inactive”.
With Nc1nc2ccccc2cc1-c1cccs1 the inhibition was “inactive”.
With Nc1nn2cc(-c3ccccc3)nc2c2ccccc12 the inhibition was “inactive”.
For Cc1ccc(CN2C3=NCCN3c3ccccc32)cc1, the inhibition was “inactive”.
With Cc1cccc(CN2C3=NCCCN3c3ccccc32)c1 the inhibition was “inactive”.
In the case of O=C(COc1ccc(Cl)cc1)N1CCCCC1, the inhibition is reported as “inactive”.
In the case of O=C(CSc1ccc(Cl)cc1)c1ccco1, the inhibition is reported as “inactive”.
For CC(C)(C)NC(=O)/C=C/c1ccc(C(F)(F)F)cc1, the inhibition was “inactive”.
In the case of CC(=O)C1C(c2ccc(OC(F)F)cc2)NC(=O)NC1(O)C(F)(F)F (stereo unspecified), the inhibition is reported as “inactive”.
For c1ccc2c(SCc3cn4ccccc4n3)nncc2c1, the inhibition was “inactive”.
In the case of O=C(Cn1c(C(F)(F)F)nc2ccccc21)NCCCN1CCOCC1, the inhibition is reported as “inactive”.
With Cc1cccc(N(C(=O)CCC(=O)Nc2ccccn2)C(C(=O)NC(C)C)c2ccc(O)cc2)c1 (stereo unspecified) the inhibition was “inactive”.
With CC(C(=O)NC1CCCCC1)N1CCN(C)CC1 (stereo unspecified) the inhibition was “inactive”.
In the case of O=C(CCS(=O)(=O)c1ccccc1)Nc1ccc2c(c1)C(=O)NC2=O, the inhibition is reported as “inactive”.
In the case of CCCCCCNC1=NCCS1, the inhibition is reported as “inactive”.
With CC(=O)Cc1nsc(NC(=O)c2csc3c2CCCC3)n1 the inhibition was “inactive”.
In the case of C[N+](C)(CCCCCC[N+](C)(C)CCCN1C(=O)c2cccc3cccc(c23)C1=O)CCCN1C(=O)c2cccc3cccc(c23)C1=O, the inhibition is reported as “inactive”.
With CCn1c(=N)n(CC(=O)c2ccc(OC)cc2)c2ccccc21 the inhibition was “inactive”.
With CCOC(=O)CNC(=O)Cn1c(C)cc2ccccc2c1=O the inhibition was “inactive”.
In the case of Cc1ccc(-n2c(=O)c3sccc3n(CC(=O)NC3CCCCC3)c2=O)cc1, the inhibition is reported as “inactive”.
In the case of COc1ccc(/C=N/NC(=O)c2cc3c(OC)ccc(OC)c3[nH]2)cc1O, the inhibition is reported as “inactive”.
For O=C(CSc1nnc(-c2cccnc2)n1Cc1ccco1)c1ccc2ccccc2c1, the inhibition was “inactive”.
For Cc1cc(NCCCn2ccnc2)n2ncc(-c3ccccc3)c2n1, the inhibition was “inactive”.
For Cc1ccccc1Cn1c(=O)n(CCCC(=O)NCc2ccco2)c(=O)c2ccccc21, the inhibition was “inactive”.
In the case of Cc1cc(C)nc(SCC(=O)NCc2ccco2)n1, the inhibition is reported as “inactive”.
For COc1ccccc1NC(=O)Cn1c(=O)n(CCc2c[nH]c3ccccc23)c(=O)c2cccnc21, the inhibition was “inactive”.
With COc1ccc(CNCCc2c[nH]c3ccccc23)c(OC)c1C the inhibition was “inactive”.
For CCOC(=O)Cn1c(=O)oc2cc(S(=O)(=O)NCC3CCCO3)ccc21 (stereo unspecified), the inhibition was “inactive”.
For Cc1ccc(N2CC(C(=O)OCc3ccccc3F)CC2=O)cc1 (stereo unspecified), the inhibition was “inactive”.
For C=C(C)Cn1c(SCC#N)nc2ccccc2c1=O, the inhibition was “inactive”.
For Cc1cc(C(F)F)n2nc(C(=O)Nc3cc(C)on3)nc2n1, the inhibition was “inactive”.
In the case of CCc1nc(C)ccc1OCC(=O)N(CC)CC, the inhibition is reported as “inactive”.
For CNS(=O)(=O)c1cccc(C(=O)OCc2cc(=O)oc3c(C)c(O)ccc23)c1, the inhibition was “inactive”.
In the case of [O-][n+]1onc2c1CCc1[nH]c(-c3ccccc3)nc1-2, the inhibition is reported as “inactive”.

Reference: PubChem BioAssay AID2384 (Southern Research Specialized Biocontainment Screening …, 2010)
